Results filed as inconclusive are left out. The source made the active and inactive calls. Unless noted, calls come from the whole dose curve; as a rule, active = well fitted curve in the direction sought with a large enough effect in the repeat runs; inconclusive = weak or mixed curves; inactive = no such curve, though single readings can be large; an effect the other way counts as inactive or inconclusive.
Assays:
[1] = qHTS assay for small molecules that induce genotoxicity in human embryonic kidney cells expressing luciferase-tagged ATAD5 (AID 651632); note: nearly all actives have a fitted effect of over 15% in size
Outline: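 HEK293T cells carrying luciferase-tagged ATAD5 were given compound or DMSO vehicle and incubated 16 hr at 37C, 5% CO2. Luciferase activity was read after 30 min at room temperature with Amplite; a rise signals genotoxic stress.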

[2] = qHTS assay for small molecule agonists of the p53 signaling pathway - cell viability (AID 651633; calls by dose curve;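 note: p53RE-bla HCT reporter cells with a stable beta-lactamase p53 reporter; series mostly up to about 83 µM; nearly all actives have a fitted effect of over 30% in size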)
Outline: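 p53RE-bla cells, seeded at 4,000 per well and rested 5 h at 37 C/5% CO2, received compounds in DMSO for 16 h at 37 C. CellTiter-Glo was then added, and luminescence was read after 30 min at room temperature to gauge cytotoxicity.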

[3] = qHTS assay for small molecules that induce genotoxicity in human embryonic kidney cells expressing luciferase-tagged ATAD5 - cell viability (AID 651634; calls by dose curve; note: nearly all actives have a fitted effect of over 25% in size)
Outline: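 HEK293T cells carrying luciferase-tagged ATAD5, 2,000 cells/well, exposed to compound for 15.5 hr at 37C. Viability read as live-cell protease activity by CellTiter-Fluor fluorescence after 30 min at 37C.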

[4] = qHTS assay for small molecule disruptors of the mitochondrial membrane potential - cell viability (AID 720634; calls by dose curve;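 note: human HepG2 liver cancer cells; series mostly up to about 83 µM; nearly all actives have a fitted effect of over 20% in size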)
Outline: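 HepG2 cells, 2,000 per well, attached overnight, then treated 1 hr at 37 C, 5% CO2. Viability read as ATP by CellTiter-Glo luminescence after 30 min at room temperature. Read in the same wells as the m-MPI membrane-potential dye assay.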

[5] = qHTS assay to test for compound auto fluorescence at 590 nm (red) in HepG2 cells (AID 720674)
Outline: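 Compound auto-fluorescence is scored relative to Rose Bengal sodium, measured at 540/590 nm in live HepG2 cultures after 1 hr compound contact (37 C, 5% CO2).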

[6] = qHTS assay to test for compound auto fluorescence at 460 nm (blue) in HEK293 cells (AID 720678)
Outline: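 HEK293 cells (2,000/well, medium with 10% dialyzed FBS) attached 4-5 hr, then exposed to compound overnight at 37C, 5% CO2. Blue fluorescence read at 405/460 nm, with triamterene as reference fluorophore.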

[7] = qHTS assay to test for compound auto fluorescence at 590 nm (red) in HEK293 cells (AID 720679)
Outline: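 HEK293 cells (2,000/well, 10% dialyzed FBS) attached 4-5 hr, then dosed with compound or DMSO and incubated overnight at 37C, 5% CO2. Red fluorescence read at 540/590 nm, Rose Bengal sodium as reference fluorophore.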

[8] = qHTS assay to test for compound auto fluorescence at 535 nm (green) in HEK293 cells (AID 720680)
[9] = qHTS assay to test for compound auto fluorescence at 460 nm (blue) in HEK293 cell free culture (AID 720681)
Outline: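 Test compounds were pinned into cell-free culture medium (DMEM with 10% FBS) and fluorescence was read directly at Ex/Em 405/460 nm. Signals were expressed as fluorescence equivalents of triamterene, with DMSO vehicle as control.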

[10] = qHTS assay to test for compound auto fluorescence at 535 nm (green) in HEK293 cell free culture (AID 720682)
Outline: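 No cells present: wells hold DMEM supplemented with 10% FBS, into which compound or vehicle is pinned. Green emission is then recorded (485 nm excitation, 535 nm emission) and scaled to fluorescein.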

[11] = qHTS assay to test for compound auto fluorescence at 590 nm (red) in HEK293 cell free culture (AID 720683)
Outline: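 Tox21 10K library compounds were pinned into cell-free DMEM with 10% FBS and fluorescence was read at excitation 540 nm. Activity is expressed as Rose Bengal sodium equivalency.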

[12] = qHTS assay to test for compound auto fluorescence at 590 nm (red) in HepG2 cell free culture (AID 720684)
Outline: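 Red fluorescence (540 nm excitation, 590 nm emission) was measured after compound transfer into cell-free MEM supplemented with 10% FBS. Values are equivalencies against Rose Bengal sodium.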

[13] = qHTS assay to test for compound auto fluorescence at 460 nm (blue) in HepG2 cell free culture (AID 720685)
Outline: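 Compound (23 nL) or DMSO pinned into cell-free MEM with 10% FBS; blue fluorescence read at 405/460 nm excitation/emission, expressed as auto-fluorescence equivalency to triamterene.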

[14] = qHTS assay to test for compound auto fluorescence at 535 nm (green) in HepG2 cell free culture (AID 720686)
[15] = qHTS assay to test for compound auto fluorescence at 460 nm (blue) in HepG2 cells (AID 720687)
Outline: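 Cells (2,000/well in MEM with 10% FBS) attached overnight at 37 C, then were exposed to compound or DMSO for 1 hr at 37 C, 5% CO2. Fluorescence read at Ex/Em 405/460 nm, expressed as triamterene-equivalent signal.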

[16] = target: Glucocorticoid receptor (Homo sapiens) (UniProt P04150); test: qHTS assay to identify small molecule agonists of the glucocorticoid receptor (GR) signaling pathway (AID 720691; active = well fitted activation curve with a large enough effect in the signal ratio in the repeat runs, not every such curve was filed as active; the % refers to the signal ratio)
Chain of Glucocorticoid receptor (Homo sapiens) (P04150 whole entry, looked up): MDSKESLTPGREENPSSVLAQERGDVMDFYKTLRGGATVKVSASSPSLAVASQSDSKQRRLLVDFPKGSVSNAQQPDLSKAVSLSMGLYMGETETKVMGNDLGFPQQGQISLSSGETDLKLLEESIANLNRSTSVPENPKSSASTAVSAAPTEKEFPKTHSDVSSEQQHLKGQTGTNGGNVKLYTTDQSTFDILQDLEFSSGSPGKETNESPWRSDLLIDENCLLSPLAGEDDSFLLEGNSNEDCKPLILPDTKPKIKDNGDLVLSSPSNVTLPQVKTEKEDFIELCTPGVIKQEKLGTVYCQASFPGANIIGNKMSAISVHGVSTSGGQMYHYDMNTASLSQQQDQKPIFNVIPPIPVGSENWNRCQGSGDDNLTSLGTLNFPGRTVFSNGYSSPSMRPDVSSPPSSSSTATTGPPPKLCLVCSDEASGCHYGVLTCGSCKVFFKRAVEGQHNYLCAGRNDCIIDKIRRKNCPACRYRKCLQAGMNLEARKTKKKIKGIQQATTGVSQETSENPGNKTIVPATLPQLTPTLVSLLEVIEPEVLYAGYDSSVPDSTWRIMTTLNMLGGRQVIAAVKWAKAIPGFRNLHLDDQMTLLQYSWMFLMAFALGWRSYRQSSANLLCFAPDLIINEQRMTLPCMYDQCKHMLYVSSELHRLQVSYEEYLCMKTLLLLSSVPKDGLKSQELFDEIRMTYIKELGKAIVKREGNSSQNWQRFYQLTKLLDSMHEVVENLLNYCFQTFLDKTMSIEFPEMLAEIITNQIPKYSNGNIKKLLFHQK
Outline: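 GR-bla HeLa cells carrying a GRE-driven beta-lactamase reporter, exposed to compounds for 18 h at 37 C. Reporter activation read as fluorescence after 2 h with LiveBLAzer B/G FRET substrate at room temperature.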

[17] = qHTS assay to test for compound auto fluorescence at 535 nm (green) in HepG2 cells (AID 720675)
[18] = qHTS assay for small molecule disruptors of the mitochondrial membrane potential (AID 720635)
Outline: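 HepG2 cells (2,000/well) attached overnight at 37C, then took compound for 1 hr at 37C, 5% CO2. Mito-MPS dye was added for 30 min; fluorescence was read at 490/535 nm (monomers) and 540/590 nm (aggregates).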

[19] = target: Glucocorticoid receptor (Homo sapiens) (UniProt P04150); test: qHTS assay to identify small molecule antagonists of the glucocorticoid receptor (GR) signaling pathway (AID 720692; active = well fitted inhibition curve with a large enough effect in the signal ratio in the repeat runs, not every such curve was filed as active; the % refers to the signal ratio)
Outline: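 GR-bla HeLa cells carrying a GRE-driven beta-lactamase reporter received compound after 4 h plating, then dexamethasone (5 nM final). After 18 h at 37C, the FRET substrate was loaded for 2 h at room temperature and fluorescence read.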

Measured: Potency

NNC(N)=O
not listed: [17] | [18] | [19]
inactive: all other assays above

O=C(O)C(Cl)Br (centres undefined)
not listed: [1] | [18] | [19]
inactive: all other assays above

CC(C)[C@]12CC(=O)[C@H](C)[C@H]1C2
not listed: [4] | [6] | [9] | [16] | [19]
inactive: all other assays above

ClCCCCCCCl
not listed: [2] | [9] | [18]
inactive: all other assays above

CCCC(C)C1(CC)C(=O)N=C(S)NC1=O (centres undefined)
not listed: [1] | [13]
inactive: all other assays above

CC(C)(N)Cc1ccc(Cl)cc1
not listed: [6] | [12] | [16] | [18] | [19]
inactive: all other assays above

CCCC[N+](=O)[O-]
not listed: [9] | [10] | [12] | [18] | [19]
inactive: all other assays above

CCOC1Oc2ccc(OS(C)(=O)=O)cc2C1(C)C (centres undefined)
not listed: [4] | [13] | [16] | [18] | [19]
inactive: all other assays above

CC(O)CCl (centres undefined)
not listed: [6] | [18] | [19]
inactive: all other assays above

O=C(NC(O)C(Cl)(Cl)Cl)NC(O)C(Cl)(Cl)Cl (centres undefined)
not listed: [4] | [6] | [10] | [18] | [19]
inactive: all other assays above

CCOC(=O)CCl
not listed: [12] | [17] | [18]
inactive: all other assays above

C=CCN1CC[C@]23CCCC[C@H]2[C@H]1Cc1ccc(O)cc13
not listed: [4] | [10] | [18] | [19]
inactive: all other assays above

CN=CNc1ccc(C)cc1C
not listed: [4] | [17] | [18]
inactive: all other assays above

BrCC1CO1 (centres undefined)
not listed: [10] | [13] | [17] | [18]
inactive: all other assays above

O=C(O)c1c(Cl)ccc2cc(Cl)cnc12
not listed: [2] | [4] | [6] | [9] | [10] | [17] | [18] | [19]
inactive: all other assays above
